Experimental data taken from the supplement of paper PMC11732987, “Enantioselective OTUD7B fragment discovery through chemoproteomics screening and high-throughput optimisation” (Communications Chemistry, 2025).

Assays:
Assay in all cases: log2 ratio of Biotin-Ahx-Ub-VS probe labelling (fragment/DMSO); higher = less target engagement (more negative = stronger competition), active = hit call of the paper (q ≤ 0.05, log2 ratio ≤ -1)
Settings in all cases: compound concentration: 200 uM; treatment time: 3 h
USP19 = molecular target: T1, USP19 (UniProt O94966)
T1 sequence (whole entry): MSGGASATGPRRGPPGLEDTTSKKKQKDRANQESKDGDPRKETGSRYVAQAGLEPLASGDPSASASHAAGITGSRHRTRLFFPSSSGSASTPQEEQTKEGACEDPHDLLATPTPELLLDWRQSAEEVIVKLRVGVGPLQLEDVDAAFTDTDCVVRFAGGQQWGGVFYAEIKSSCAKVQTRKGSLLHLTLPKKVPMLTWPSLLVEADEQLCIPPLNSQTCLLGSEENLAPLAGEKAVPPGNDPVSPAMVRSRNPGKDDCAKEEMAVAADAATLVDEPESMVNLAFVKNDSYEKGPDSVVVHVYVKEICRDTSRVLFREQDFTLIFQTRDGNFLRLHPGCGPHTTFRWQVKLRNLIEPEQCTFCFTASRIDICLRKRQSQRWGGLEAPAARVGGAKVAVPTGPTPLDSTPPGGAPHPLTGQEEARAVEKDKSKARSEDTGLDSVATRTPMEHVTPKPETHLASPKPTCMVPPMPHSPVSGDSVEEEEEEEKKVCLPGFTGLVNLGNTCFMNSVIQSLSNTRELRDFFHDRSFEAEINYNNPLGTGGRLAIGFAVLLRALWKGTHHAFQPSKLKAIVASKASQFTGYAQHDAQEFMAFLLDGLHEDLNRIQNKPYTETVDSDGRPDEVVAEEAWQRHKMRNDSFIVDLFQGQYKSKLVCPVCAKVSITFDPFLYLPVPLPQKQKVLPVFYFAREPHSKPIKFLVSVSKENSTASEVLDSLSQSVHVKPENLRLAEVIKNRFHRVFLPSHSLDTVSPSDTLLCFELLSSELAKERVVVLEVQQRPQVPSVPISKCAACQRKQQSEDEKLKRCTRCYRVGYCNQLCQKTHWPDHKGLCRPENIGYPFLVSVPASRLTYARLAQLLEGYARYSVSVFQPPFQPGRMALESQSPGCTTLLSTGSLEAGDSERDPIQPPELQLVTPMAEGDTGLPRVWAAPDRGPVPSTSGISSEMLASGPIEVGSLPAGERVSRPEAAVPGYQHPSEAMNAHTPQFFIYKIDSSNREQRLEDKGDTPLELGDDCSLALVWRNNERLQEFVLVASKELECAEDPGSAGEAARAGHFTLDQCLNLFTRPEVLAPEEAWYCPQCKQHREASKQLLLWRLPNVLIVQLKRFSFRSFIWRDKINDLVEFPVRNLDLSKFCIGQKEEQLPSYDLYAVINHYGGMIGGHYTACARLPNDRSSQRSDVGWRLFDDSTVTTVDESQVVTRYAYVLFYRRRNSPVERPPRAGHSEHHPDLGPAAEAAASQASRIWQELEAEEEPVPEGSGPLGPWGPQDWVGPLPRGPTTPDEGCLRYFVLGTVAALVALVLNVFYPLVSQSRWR
Outline: (§1)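 Fragment (200 µM) or vehicle was incubated for 3 h with triplicate HEK293T lysate samples of 495 µg, which were then treated with Biotin-Ahx-Ub-VS at 0.5 µM final for 1 h. Labelled DUBs were enriched on NeutrAvidin, digested with LysC and trypsin, and analysed by diaPASEF LC-MS/MS. Values are average log2 fragment/vehicle ratios from an unpaired t-test on global-median-normalised Spectronaut label-free quantities, using proteins with ≥2 unique peptides.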

USP22 = molecular target: T2, USP22 (UniProt Q9UPT9)
T2 sequence (whole entry): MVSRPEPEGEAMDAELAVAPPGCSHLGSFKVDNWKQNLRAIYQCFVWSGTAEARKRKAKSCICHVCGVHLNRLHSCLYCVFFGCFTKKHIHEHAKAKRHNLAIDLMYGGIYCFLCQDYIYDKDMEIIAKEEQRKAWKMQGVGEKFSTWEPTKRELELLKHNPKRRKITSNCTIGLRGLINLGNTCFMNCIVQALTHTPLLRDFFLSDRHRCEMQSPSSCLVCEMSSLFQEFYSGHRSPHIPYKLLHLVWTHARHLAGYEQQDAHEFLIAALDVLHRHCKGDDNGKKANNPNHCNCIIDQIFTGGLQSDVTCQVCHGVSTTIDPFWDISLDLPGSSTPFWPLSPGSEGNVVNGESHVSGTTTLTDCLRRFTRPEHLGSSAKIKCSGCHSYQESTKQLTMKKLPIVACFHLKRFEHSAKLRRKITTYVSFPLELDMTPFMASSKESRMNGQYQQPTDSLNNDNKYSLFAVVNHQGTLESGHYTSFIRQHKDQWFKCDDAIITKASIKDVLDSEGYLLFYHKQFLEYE
Outline: as §1

USP24 = USP24 (UniProt Q9UPU5)
Outline: as §1

USP25 = molecular target: T3, USP25 (UniProt Q9UHP3)
T3 sequence (whole entry): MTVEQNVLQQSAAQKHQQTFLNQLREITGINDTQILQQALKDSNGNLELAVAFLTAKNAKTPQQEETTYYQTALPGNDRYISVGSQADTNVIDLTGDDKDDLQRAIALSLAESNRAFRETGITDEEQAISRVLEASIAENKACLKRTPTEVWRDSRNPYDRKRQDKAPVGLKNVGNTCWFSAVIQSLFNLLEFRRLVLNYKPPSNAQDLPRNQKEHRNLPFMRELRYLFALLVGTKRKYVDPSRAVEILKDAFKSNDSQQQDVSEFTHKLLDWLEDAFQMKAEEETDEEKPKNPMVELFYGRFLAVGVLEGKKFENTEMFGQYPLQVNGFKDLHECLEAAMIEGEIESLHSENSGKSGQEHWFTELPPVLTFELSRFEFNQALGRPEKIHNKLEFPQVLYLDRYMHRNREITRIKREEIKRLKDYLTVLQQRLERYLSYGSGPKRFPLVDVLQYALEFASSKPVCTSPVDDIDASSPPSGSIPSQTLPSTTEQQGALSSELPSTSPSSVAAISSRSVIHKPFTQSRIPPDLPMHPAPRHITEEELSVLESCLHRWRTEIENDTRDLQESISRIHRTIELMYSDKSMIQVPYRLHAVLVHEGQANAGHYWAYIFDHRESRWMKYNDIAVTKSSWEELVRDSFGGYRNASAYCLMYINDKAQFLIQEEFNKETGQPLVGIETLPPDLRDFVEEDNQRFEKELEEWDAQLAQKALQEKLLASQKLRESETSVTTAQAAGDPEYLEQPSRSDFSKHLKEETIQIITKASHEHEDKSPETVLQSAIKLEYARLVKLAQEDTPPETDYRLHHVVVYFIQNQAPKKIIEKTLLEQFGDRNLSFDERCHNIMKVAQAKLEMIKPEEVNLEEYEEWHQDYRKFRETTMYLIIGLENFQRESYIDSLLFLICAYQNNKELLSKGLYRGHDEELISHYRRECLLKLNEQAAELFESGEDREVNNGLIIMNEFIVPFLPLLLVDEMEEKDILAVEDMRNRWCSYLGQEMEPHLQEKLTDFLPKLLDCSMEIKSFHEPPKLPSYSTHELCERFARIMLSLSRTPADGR
Outline: as §1

USP28 = molecular target: T4, USP28 (UniProt Q96RU2)
T4 sequence (whole entry): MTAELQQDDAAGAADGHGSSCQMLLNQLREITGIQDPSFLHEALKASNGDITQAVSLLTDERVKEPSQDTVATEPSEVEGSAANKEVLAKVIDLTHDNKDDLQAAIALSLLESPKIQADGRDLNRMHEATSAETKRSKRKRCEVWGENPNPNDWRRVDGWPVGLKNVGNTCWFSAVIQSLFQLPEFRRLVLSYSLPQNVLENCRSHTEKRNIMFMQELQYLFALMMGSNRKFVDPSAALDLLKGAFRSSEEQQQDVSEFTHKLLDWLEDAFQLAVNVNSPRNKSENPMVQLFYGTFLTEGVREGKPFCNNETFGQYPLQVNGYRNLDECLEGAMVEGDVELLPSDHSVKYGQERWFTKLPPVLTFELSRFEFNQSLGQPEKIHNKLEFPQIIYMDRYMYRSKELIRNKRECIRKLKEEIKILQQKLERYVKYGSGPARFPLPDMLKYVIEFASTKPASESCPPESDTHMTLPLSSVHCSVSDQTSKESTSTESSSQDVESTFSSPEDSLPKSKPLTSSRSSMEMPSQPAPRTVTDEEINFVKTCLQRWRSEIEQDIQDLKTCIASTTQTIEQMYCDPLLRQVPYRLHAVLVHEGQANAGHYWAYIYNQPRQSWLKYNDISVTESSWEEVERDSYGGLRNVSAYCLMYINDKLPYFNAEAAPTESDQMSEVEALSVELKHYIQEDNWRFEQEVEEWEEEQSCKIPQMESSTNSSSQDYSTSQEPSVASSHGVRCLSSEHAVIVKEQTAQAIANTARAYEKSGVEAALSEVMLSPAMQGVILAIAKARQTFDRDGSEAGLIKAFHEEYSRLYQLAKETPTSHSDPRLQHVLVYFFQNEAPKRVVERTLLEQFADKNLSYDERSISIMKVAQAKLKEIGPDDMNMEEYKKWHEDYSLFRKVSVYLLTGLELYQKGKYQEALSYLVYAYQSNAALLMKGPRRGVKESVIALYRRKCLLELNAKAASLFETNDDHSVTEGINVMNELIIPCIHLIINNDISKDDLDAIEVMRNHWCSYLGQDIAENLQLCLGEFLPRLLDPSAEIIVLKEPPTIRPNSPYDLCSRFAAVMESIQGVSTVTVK
Outline: as §1

Measured: log2 ratio of Biotin-Ahx-Ub-VS probe labelling

Sequence of USP24 (Q9UPU5 whole entry): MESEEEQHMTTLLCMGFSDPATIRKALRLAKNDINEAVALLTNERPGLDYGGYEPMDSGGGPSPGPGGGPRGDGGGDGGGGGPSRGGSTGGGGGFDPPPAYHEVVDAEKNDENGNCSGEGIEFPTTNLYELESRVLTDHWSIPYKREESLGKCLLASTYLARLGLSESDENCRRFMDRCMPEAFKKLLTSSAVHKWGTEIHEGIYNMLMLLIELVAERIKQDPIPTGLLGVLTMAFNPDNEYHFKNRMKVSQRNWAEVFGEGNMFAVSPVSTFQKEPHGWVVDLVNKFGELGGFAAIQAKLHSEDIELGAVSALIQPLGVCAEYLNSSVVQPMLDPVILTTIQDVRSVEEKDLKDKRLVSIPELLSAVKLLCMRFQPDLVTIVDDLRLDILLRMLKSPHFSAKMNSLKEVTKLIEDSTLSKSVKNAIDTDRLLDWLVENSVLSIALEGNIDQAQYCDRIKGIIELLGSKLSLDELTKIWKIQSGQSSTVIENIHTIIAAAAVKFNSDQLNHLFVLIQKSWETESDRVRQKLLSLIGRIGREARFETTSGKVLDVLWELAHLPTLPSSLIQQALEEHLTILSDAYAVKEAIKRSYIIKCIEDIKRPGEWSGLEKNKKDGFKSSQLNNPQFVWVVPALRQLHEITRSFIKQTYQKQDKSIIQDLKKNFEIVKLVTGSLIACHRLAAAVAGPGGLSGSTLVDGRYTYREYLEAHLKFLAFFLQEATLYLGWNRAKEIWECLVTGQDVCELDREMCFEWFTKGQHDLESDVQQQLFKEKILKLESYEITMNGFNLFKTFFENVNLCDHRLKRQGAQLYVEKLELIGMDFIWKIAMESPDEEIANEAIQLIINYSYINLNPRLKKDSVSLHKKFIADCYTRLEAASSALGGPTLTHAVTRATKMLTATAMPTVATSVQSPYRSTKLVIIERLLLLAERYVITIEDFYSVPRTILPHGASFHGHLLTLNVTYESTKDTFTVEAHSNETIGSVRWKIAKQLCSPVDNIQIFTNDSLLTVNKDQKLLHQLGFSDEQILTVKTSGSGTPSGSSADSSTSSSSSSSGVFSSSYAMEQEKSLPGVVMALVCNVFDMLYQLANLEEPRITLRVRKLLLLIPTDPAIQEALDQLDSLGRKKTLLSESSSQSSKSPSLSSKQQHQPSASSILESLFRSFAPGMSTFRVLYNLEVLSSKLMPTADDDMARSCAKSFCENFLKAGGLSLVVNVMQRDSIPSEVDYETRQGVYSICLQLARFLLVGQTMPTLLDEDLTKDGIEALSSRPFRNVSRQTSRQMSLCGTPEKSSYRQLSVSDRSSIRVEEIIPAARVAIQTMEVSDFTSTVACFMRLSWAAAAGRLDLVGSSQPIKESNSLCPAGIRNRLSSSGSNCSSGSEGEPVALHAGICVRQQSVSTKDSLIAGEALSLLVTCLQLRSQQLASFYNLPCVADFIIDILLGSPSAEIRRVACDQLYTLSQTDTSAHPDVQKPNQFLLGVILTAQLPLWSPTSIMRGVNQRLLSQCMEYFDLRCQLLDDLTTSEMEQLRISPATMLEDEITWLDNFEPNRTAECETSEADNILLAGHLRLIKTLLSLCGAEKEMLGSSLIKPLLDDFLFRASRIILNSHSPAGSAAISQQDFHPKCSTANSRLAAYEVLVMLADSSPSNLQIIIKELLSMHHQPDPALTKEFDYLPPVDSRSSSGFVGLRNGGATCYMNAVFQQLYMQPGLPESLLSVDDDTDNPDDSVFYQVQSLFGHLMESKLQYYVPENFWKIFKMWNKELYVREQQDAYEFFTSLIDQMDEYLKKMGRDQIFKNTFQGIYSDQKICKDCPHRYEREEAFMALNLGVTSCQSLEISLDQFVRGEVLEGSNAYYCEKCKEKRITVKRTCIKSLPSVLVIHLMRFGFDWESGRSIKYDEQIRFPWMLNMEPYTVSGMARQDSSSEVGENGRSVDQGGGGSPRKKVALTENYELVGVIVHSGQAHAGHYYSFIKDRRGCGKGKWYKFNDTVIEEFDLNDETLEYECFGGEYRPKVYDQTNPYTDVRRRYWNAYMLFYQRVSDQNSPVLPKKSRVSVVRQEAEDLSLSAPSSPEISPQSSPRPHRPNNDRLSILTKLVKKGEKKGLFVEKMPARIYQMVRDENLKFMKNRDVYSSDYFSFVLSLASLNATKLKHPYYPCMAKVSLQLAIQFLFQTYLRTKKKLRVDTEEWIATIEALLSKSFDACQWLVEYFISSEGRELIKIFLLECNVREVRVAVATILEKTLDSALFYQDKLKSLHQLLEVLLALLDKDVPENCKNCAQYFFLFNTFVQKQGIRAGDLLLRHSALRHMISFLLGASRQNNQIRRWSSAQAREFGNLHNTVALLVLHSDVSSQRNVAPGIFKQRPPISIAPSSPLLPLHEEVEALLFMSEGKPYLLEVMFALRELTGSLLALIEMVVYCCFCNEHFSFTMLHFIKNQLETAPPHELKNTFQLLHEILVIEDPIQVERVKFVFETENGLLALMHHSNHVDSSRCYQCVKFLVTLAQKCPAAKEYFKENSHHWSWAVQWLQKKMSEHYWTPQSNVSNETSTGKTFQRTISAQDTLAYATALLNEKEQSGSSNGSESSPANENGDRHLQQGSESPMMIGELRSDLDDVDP

CCCn1nccc1NC(=O)CCl
inactive: USP19 -0.237 | USP22 0.165 | USP24 -0.693 | USP25 -0.184 | USP28 -0.445
